This note sets out measurements from PubChem BioAssay (NCI).

Some test systems named below: NCI-H23 lung; NCI-H226 lung; NCI-H322M lung; HOP-62 NSCLC; HOP-92 NSCLC; NCI-H522 lung; A549/ATCC NSCLC; 786-0 renal; COLO 205 colon; DU-145 prostate; K-562 leukemia; MALME-3M melanoma; MDA-MB-231 breast; RXF 393 renal; SF-268 CNS; SF-295 CNS; SF-539 CNS; UACC-257 melanoma; M14 melanoma; NCI-H460 lung.
Experiment in all cases: NCI-60 one-dose screen, 48 h (100 = growth as untreated, 0 = no growth, -100 = all killed)
Common to all, as to conditions: 10 µM unless noted

The panel holds about 83,000 compounds, 20% with a hit somewhere; the sample as a whole holds those more often.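 Testing used 96-well plates and a 48-hour single-concentration exposure. Example: -40 means 40% of the starting cells died.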 A number with no mark means an inactive call. Active and inactive are the calls of the source. The calls were made as follows: active = growth percent below 10; inactive = the rest.

`CC1=C2[C@@H](CC1)[C@]1(C)O[C@@](C3CCNCC3)(C[C@H]1OC(=O)CO)[C@H]2OC(=O)/C=C/c1ccccc1`: the growth is 84.9% in the assay on NCI-H23 lung; 92.3% in the assay with NCI-H226 lung; 105% in the assay with NCI-H322M lung; 94.5% in the assay on HOP-62 NSCLC; 71.8% in the assay on HOP-92 NSCLC; 83.6% with NCI-H522 lung. In addition, the growth is 92.2% with A549/ATCC NSCLC; 86.2% with 786-0 renal; 87.2% in the assay with COLO 205 colon; 101% in the assay with DU-145 prostate; 62.9% in the assay on K-562 leukemia; 81% in the assay on MALME-3M melanoma. For the same compound, the growth was 107% with MDA-MB-231 breast; 65.4% in the assay on RXF 393 renal; 87.7% with SF-268 CNS; 90.9% in the assay with SF-295 CNS; 91.5% with SF-539 CNS; 85% in the assay on UACC-257 melanoma. Moreover, the growth in the assay on M14 melanoma is 83.6%.

For `COCCOC(C)C(/C=N/NC(N)=S)=N/NC(N)=S` (configuration not stated), the growth in the assay on NCI-H23 lung was 49.8%; with NCI-H226 lung, 72.2%; in the assay on NCI-H322M lung, 89.8%; with HOP-62 NSCLC, 72.4%; with HOP-92 NSCLC, 101%; with NCI-H522 lung it was 94.5%. For the same compound, the growth with A549/ATCC NSCLC was 78.3%; with 786-0 renal, 99.3%; in the assay on COLO 205 colon, 90.6%; with DU-145 prostate, 102%; with K-562 leukemia it was 37.6%; in the assay with MALME-3M melanoma it was 94.3%. The growth was 68% in the assay with MDA-MB-231 breast; 97.2% with RXF 393 renal; 83.4% in the assay on SF-268 CNS; 76.2% in the assay on SF-295 CNS; 91.9% in the assay on SF-539 CNS; 34.5% with UACC-257 melanoma. The growth in the assay on M14 melanoma is 65.5%.

In the case of `OC1CSSC1Cn1cnc2c(Nc3ccc(OCc4cccc(F)c4)c(Cl)c3)ncnc21` (configuration not stated), the growth is -69.4% (active) in the assay with NCI-H23 lung; 4.07% (active) in the assay with NCI-H226 lung; -27.8% (active) in the assay on NCI-H322M lung; -27.2% (active) in the assay on HOP-62 NSCLC; -6.17% (active) in the assay with NCI-H460 lung; 139% in the assay with HOP-92 NSCLC. Further, the growth in the assay on A549/ATCC NSCLC is 3.03% (active); in the assay on 786-0 renal it was 69.5%; with COLO 205 colon it was -58.3% (active); with DU-145 prostate it was -36.8% (active); in the assay on K-562 leukemia, -56.7% (active); with MALME-3M melanoma, -5.08% (active). In addition, the growth is -59.2% (active) with MDA-MB-231 breast; 42.3% in the assay with RXF 393 renal; -41.5% (active) with SF-268 CNS; 4.71% (active) with SF-295 CNS; -3.08% (active) in the assay on SF-539 CNS; 26.6% with UACC-257 melanoma. Also, the growth in the assay on M14 melanoma is -81.1% (active).

Take `C#CCOc1cccc(Nc2ncnc3cc(NC(=O)CCl)ccc23)c1`: the growth in the assay with NCI-H23 lung is -65% (active); in the assay with NCI-H226 lung, -26.7% (active); in the assay on NCI-H322M lung it was -13.9% (active); in the assay on HOP-62 NSCLC, -61.6% (active); in the assay with HOP-92 NSCLC, -76.9% (active); in the assay on NCI-H522 lung it was -76.1% (active). The growth with A549/ATCC NSCLC was -59.4% (active); in the assay on 786-0 renal it was -69.1% (active); in the assay on COLO 205 colon, -79.9% (active); with DU-145 prostate, -77.1% (active); in the assay with K-562 leukemia, -43% (active); in the assay on MALME-3M melanoma, -73.4% (active). The growth in the assay on MDA-MB-231 breast was -78.9% (active); in the assay on RXF 393 renal, -75.6% (active); with SF-268 CNS it was -55.8% (active); in the assay with SF-295 CNS, -92.8% (active); in the assay with SF-539 CNS it was -80.4% (active); in the assay on UACC-257 melanoma it was -43.3% (active). The growth in the assay on M14 melanoma is -56.1% (active).

For the compound `O=S(=O)(N=C1C(Cl)=C(Cl)C(=NS(=O)(=O)c2ccccc2)C(Cl)=C1Cl)c1ccccc1`, the growth is 73.3% with NCI-H23 lung; 97.5% in the assay on NCI-H226 lung; 97.4% in the assay with NCI-H322M lung; 91.5% in the assay on HOP-62 NSCLC; 134% in the assay with HOP-92 NSCLC; 39.3% in the assay on NCI-H522 lung. The growth in the assay on A549/ATCC NSCLC was 74.4%; in the assay with 786-0 renal, 118%; with COLO 205 colon, 98.4%; in the assay with DU-145 prostate it was 20.5%; in the assay on K-562 leukemia it was 65.6%; in the assay with MALME-3M melanoma it was 113%. Besides, the growth in the assay on MDA-MB-231 breast is 98.8%; in the assay with RXF 393 renal, 64.7%; in the assay with SF-268 CNS, 87.1%; with SF-295 CNS, 64.2%; with SF-539 CNS, 109%; in the assay on UACC-257 melanoma, 68.9%. Further, the growth in the assay with M14 melanoma was 94.1%.

As to `COc1ccc(C2C3=C(COC3=O)N(CCO)c3cc4c(cc32)OCO4)cc1OC` (configuration not stated), the growth in the assay on NCI-H23 lung is 73.6%; in the assay on NCI-H226 lung, 115%; in the assay on NCI-H322M lung, 104%; in the assay on HOP-62 NSCLC, 70.6%; in the assay on NCI-H460 lung, 95.8%; in the assay on HOP-92 NSCLC it was 68.7%. Moreover, the growth with A549/ATCC NSCLC was 90.7%; in the assay with 786-0 renal, 84%; in the assay on COLO 205 colon it was 83.6%; with DU-145 prostate it was 100%; with K-562 leukemia, 52%; with MALME-3M melanoma it was 104%. Further, the growth is 101% in the assay on MDA-MB-231 breast; 81.4% with RXF 393 renal; 91% in the assay on SF-268 CNS; 62.6% with SF-295 CNS; 91.9% with SF-539 CNS; 90.6% in the assay on UACC-257 melanoma. Besides, in the assay on M14 melanoma, the growth is 68.6%.

In the case of `Cc1oc(-c2ccc(Cl)cc2)nc1C1=NN(C(=O)c2ccncc2)C(c2ccccc2)C1` (configuration not stated), the growth in the assay on NCI-H23 lung is 87.3%; with NCI-H226 lung, 84.6%; with NCI-H322M lung, 93.7%; in the assay with HOP-62 NSCLC, 107%; in the assay with HOP-92 NSCLC, 96.1%; in the assay on NCI-H522 lung, 86.6%. For the same compound, the growth with A549/ATCC NSCLC was 87.7%; in the assay on 786-0 renal, 83.4%; in the assay on COLO 205 colon it was 108%; in the assay with DU-145 prostate it was 101%; with K-562 leukemia, 85.9%; in the assay on MALME-3M melanoma it was 101%. Moreover, the growth with MDA-MB-231 breast was 76.7%; with RXF 393 renal it was 82.3%; with SF-268 CNS, 89.2%; in the assay on SF-295 CNS, 89.4%; in the assay on SF-539 CNS it was 95.6%; with UACC-257 melanoma, 103%. Also, the growth in the assay on M14 melanoma was 99.2%.

Consider `C=C1C(=O)O[C@@H]2C3C(=C(C)CC[C@@H]12)CC1O[C@]13C` (some centres not stated), for which the growth with NCI-H23 lung was 82.9% [6.75 µM]; with NCI-H226 lung, 88.2% [6.75 µM]; in the assay on NCI-H322M lung it was 95.8% [6.75 µM]; in the assay on HOP-62 NSCLC, 94.1% [6.75 µM]; with HOP-92 NSCLC it was 102% [6.75 µM]; with NCI-H522 lung, -52.3% [6.75 µM] (active). Further, the growth was 90.1% [6.75 µM] in the assay with A549/ATCC NSCLC; 83.1% [6.75 µM] in the assay with 786-0 renal; 87% [6.75 µM] in the assay with COLO 205 colon; 52.9% [6.75 µM] in the assay with DU-145 prostate; 49.6% [6.75 µM] in the assay on K-562 leukemia; 77.6% [6.75 µM] with MALME-3M melanoma. In addition, the growth with MDA-MB-231 breast was 93.5% [6.75 µM]; in the assay on RXF 393 renal, 91.6% [6.75 µM]; in the assay with SF-268 CNS, 91.2% [6.75 µM]; in the assay with SF-295 CNS, 102% [6.75 µM]; in the assay on SF-539 CNS it was 82.3% [6.75 µM]; with UACC-257 melanoma, 70.4% [6.75 µM]. For the same compound, the growth in the assay with M14 melanoma was 65.5% [6.75 µM].
